# Compounds with a hit are over-represented: about 19% of the library has one in this group of screens.
# TDP1 cell CPT: DT40-hTDP1 cell growth loss with CPT; chicken DT40 Tdp1-/-;hTDP1 cells + 20 nM CPT, ATP luminescence, 48 h; hit rate 12% among 420,000; Potency, µM (titrated, usually from 46.2 µM), for the others: top-dose activity change, negative = growth inhibition, usual class: inhibitors; further: potency means the concentration at half of the fitted maximal effect; nearly all actives have a fitted effect of over 55% in size
#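 Cell growth measured by CellTiter-Glo luminescence after a minimum 48 h, 37 C compound exposure with 20 nM CPT in Tdp1-knockout DT40 cells stably expressing hTDP1, seeded 400/well; qHTS titration format.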
# DT40 TDP1 no CPT: qHTS for Inhibitors of human tyrosyl-DNA phosphodiesterase 1 (TDP1): qHTS in cells in absence of CPT | DT40 Tdp1-/- hTDP1 cells, no CPT, ATP luminescence, 48 h | Potency, µM (series often up to 46.2 µM), for the others: at the top dose activity change, negative = growth inhibition, most hits filed as inhibitors | hit rate 15% among 420,000 | AID 686978, 2013; further: potency means the concentration at half of the fitted maximal effect; nearly all actives have a fitted effect of over 55% in size
#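 Luminescent ATP content (CellTiter-Glo) served as the growth readout. Knockout chicken DT40 cells expressing human TDP1 were exposed to compounds without camptothecin for a minimum 48 hr at 37 °C.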
# ELG1 repair inh: blocks ELG1-dependent DNA repair in HEK293T cells; HEK293T ELG1-luciferase reporter, luminescence, 16 h; DNA damage induced by 5-fluorouridine; Potency, µM (top dose mostly 46.1 µM), for inactives: top-dose activity change, negative = inhibition, hits mostly inhibitors; hit rate 2.3% among 330,000; further: potency means the concentration at half of the fitted maximal effect; nearly all actives have a fitted effect of over 55% in size
#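 Quantitative HTS, concentration-response format. 2,000 cells/well co-treated with 5-fluorouridine and compound, 16 hr in 5% CO2 at 37 °C; ONE-Glo luminescence read after 30 min.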
# HT1080 IDH1KD tx: kills HT-1080 cells with IDH1 knockdown. HT-1080 IDH1 knockdown viability, ATP luminescence, 48 h. Potency, µM (doses to about 46.1 µM), without a hit: top-dose activity, negative = toxicity, hits mostly cytotoxic. hit rate 2% among 360,000. AID 686971;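 further: potency means the concentration at half of the fitted maximal effect; 0% = DMSO wells and -100% = cell-free medium wells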
#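 Viability of IDH1-knockdown HT-1080 fibrosarcoma cells was assessed by CellTiter-Glo after 48 h at 37 °C with titrated compound; concentration-effect curves were classified by fit quality and response size.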
# HT1080-NT tox: kills 2HG-producing HT-1080-NT fibrosarcoma cells; HT-1080-NT fibrosarcoma viability, CellTiter-Glo ATP luminescence, 48 h; Potency, µM (titrated, usually from 46.1 µM), for the others: at the top dose activity, negative = less viability, actives largely listed as cytotoxic; hit rate 1.6% among 360,000;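 further: NT is the 2HG producing partner of a matched IDH1 knockdown line; potency means the concentration at half of the fitted maximal effect; 0% = DMSO-treated cells and -100% = media-only wells without cells; nearly all actives have a fitted effect of over 55% in size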
#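 Luminescent CellTiter-Glo readout after 48 hours of compound exposure at 37 degrees C defined viability of HT-1080-NT cells. Activity was normalized to DMSO wells and cell-free media wells; concentration-response curves were fitted and assigned curve classes.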
# IL1B secr inh: blocks inflammasome-driven IL-1 beta release; AID 743279; THP-1 LPS/ATP IL-1B secretion, AlphaLISA, 16 h; active compounds read low; activity change, % at 57.5 µM; hit rate 4.7% among 360,000; in the data active means activity change below about -50%; inconclusive means mostly about -30% to -49%
#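 Secreted IL-1B measured by AlphaLISA bead assay after 16 h compound exposure of THP-1 cells; compounds (final up to 57.5 uM) added 1 h before LPS (250 ng/mL) and ATP (1.25 mM) stimulation; lower signal means less secretion.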
# An asterisk follows results filed as active; ? = inconclusive; / = no result given; ! = not active in a repeat; [ ] = another dose, or the depositor's remark. Unless noted, the call rests on the fitted dose curve; in most records, active means well fitted curve in the direction sought with a large enough effect; inconclusive means small, poorly fitted or top-dose-only effect, or another doubt; inactive means no such curve, though single readings can be large; an effect the other way counts as inactive or inconclusive. Unless noted, on the % scale 0 is the no-effect control and ±100 the full control effect.
SMILES,TDP1 cell CPT,DT40 TDP1 no CPT,ELG1 repair inh,HT1080 IDH1KD tx,HT1080-NT tox,IL1B secr inh
CC(C)C(=O)N1CCN(c2ccc(NC(=O)c3cccs3)cc2)CC1,?,?,?,2%,1%,?
CC(C)(C)n1ncc2c(=O)n(CC(=O)NCc3ccco3)cnc21,?,?,?,-25%,-11%,19
CCCCCCSc1nnc2c(n1)OC(C)Nc1ccc(Br)cc1-2 (stereo not drawn),-6%,0%,/,/,/,/
COc1ccc(CNC(=O)O[C@H]2CN(C(=O)OC(C)C)N(C(=O)OC(C)C)[C@@H]3CN(S(=O)(=O)c4ccc(C)cc4)C[C@]23O)cc1OC,?,23µM*,/,0%,0%,-30
Cc1cc(N/N=C/c2ccccc2F)nc(NCc2ccccc2)n1,?,12µM*,0%,-4%,-7%,-4
CC(C)c1ccc(NC(=O)CCS(=O)(=O)c2cccc3nonc23)cc1,16µM*!,23µM*,11%,-5%,-7%,1
CNC(=S)NCc1ccc2[nH]c(C)cc2c1,2%,-13%,0%,2%,3%,-12
CCNC(=O)c1c(NC(=O)c2cc(-c3cc(C)ccc3O)n[nH]2)sc2c1CCCC2,?,16µM*,?,17%,23%,9
CCOC(=O)c1cnc2ccc(C(=O)OC)cc2c1Nc1ccccc1CC,16µM*,12µM*,/,/,/,/
CCN(CC(=O)N1CCCC1)S(=O)(=O)c1cc(C)ccc1OC,18%,-3%,-3%,4%,10%,2
COc1cc(C)c(C)cc1S(=O)(=O)Nc1cccc(-c2ccc(N3CCOCC3)nn2)c1,?,16µM*,/,/,/,/
O=C(NCC(c1ccco1)N1CCc2ccccc2C1)c1ccc(Br)cc1 (stereo not drawn),?,23µM*,?,1%,6%,-4
CN(C)c1ccc(/C=N/N=C2/NC(=O)/C(=C/c3ccc([N+](=O)[O-])cc3)S2)cc1,?,16µM*,?,3%,-2%,9
COc1ccc(-n2c(CCNC(=O)c3ccc(-c4cccc(F)c4)cc3)nnc2SC)cc1,-1%[9.04 µM],?,/,/,/,/
Cc1onc(-c2ccccc2)c1C(=O)Nc1ccccc1NC(=O)c1c(-c2ccccc2)noc1C,15µM*,18µM*,-11%,21%,19%,-10
COC(=O)c1ccc(Cl)cc1NC(=O)N1CC=C(c2c[nH]c3ccccc23)CC1,15µM*,?,/,/,/,/
Cc1csc(SCC(=O)NC2CCS(=O)(=O)C2)n1 (stereo not drawn),13%,?,8%,15%,-1%,-13
O=C(N/N=C/c1cccc2ccccc12)c1cccc(F)c1,0%,0%,?,0%,-1%,-63*
COc1ccc(/C=C2\CN(Cc3ccccc3)C/C(=C\c3ccc(OC)c(O)c3)C2=O)cc1O,5.2µM*,2.1µM*,?,2.3µM*,?,-99*
CC(C)NC(=S)N/N=C/c1cc(Br)ccc1O,4.6µM*,4.6µM*,-8%,?,?,32
CC(C)(C)c1ccc(C(=O)NNc2cc(N3CCCCC3)nc(N3CCCCC3)n2)cc1,26µM*,?,-3%,-20%,-2%,-17
CN1CCN(c2ccc(NC(=O)c3ccc(-c4ccc(Br)cc4)o3)cc2)CC1,?,29µM*,?,23µM*,15µM*,-92*
CC1(C)S[C@@H]2[C@H](NC(=O)[C@H](N)c3ccccc3)C(=O)N2[C@H]1C(=O)OC1OC(=O)c2ccccc21 (stereo partly drawn),12µM*,8.2µM*,11%,-4%,3%,-56*
COc1cccc(CCNC(=O)C2CCCN(c3ncnc4c3nc3n4CCCCC3)C2)c1OC (stereo not drawn),-3%,?,7.3µM*,-8%,3%,60
CCOc1ccc(/C=N/NC(=O)c2cc3c(OC)cccc3[nH]2)cc1,18µM*,23µM*,-7%,?,?,?
SMILES,TDP1 cell CPT,DT40 TDP1 no CPT,ELG1 repair inh,HT1080 IDH1KD tx,HT1080-NT tox,IL1B secr inh
Cc1ccc(C)c2c1CCCC2=O,7%,-18%,/,1%,-1%,-12
COc1cc(-c2cc(C(=O)Nc3cccc(S(=O)(=O)N(C)C)c3)c3ccccc3n2)cc(OC)c1OC,-2%,-24%,?,?,?,19
CCc1nc2c(OCC3CCCCC3)cccn2c1N(C)C(=O)c1ccc(C)cc1,21µM*,15µM*,/,?,?,-14
O=C(NNC(=O)C1CCC1)c1ccccc1F,0%,-3%,9%,4%,0%,5
CNC(=O)CSCc1cnn(-c2ccccc2)c1-n1cccc1,6%,-17%,?,7%,-1%,-9
C=CCn1cccc(C(=O)Nc2ccc(F)cc2)c1=O,-16%,-6%,?,0%,7%,28
Cc1ccc(C(=O)C2CC2)cc1C,-5%,-4%,/,-13%,1%,-3
O=C(Nc1ccc(Br)cc1F)N1CC=C(c2c[nH]c3ccccc23)CC1,0.65µM*,0.58µM*,/,/,/,/
O=c1c(-c2ccccc2)c(-c2ccccc2)oc2cc(O)cc(O)c12,-19%,?,-22%,-18%,?,-15
COC(=O)c1ccc(-c2ccc([C@H]3[C@H]4C=CC[C@@H](C)[C@@H]4C(=O)N3Cc3ccccc3)c(F)c2)cc1,6.5µM*,3.3µM*,-23%,?,?,38
COC(=O)CNc1nc(Cl)nc(NC2CCCCC2)n1,3%,6%,8%,-14%,-10%,3
COc1ccccc1N1CCN(C(=O)c2oc3cc(C)cc(C)c3c2C)CC1,?,26µM*,?,-15%,-2%,1
COc1ccc(OC)c(NC(=O)CN(c2ccc(C)cc2)S(=O)(=O)c2c(C)noc2C)c1,?,?,?,-11%,-21%,0
CCOC(=O)c1cc(NC(=O)c2ccc(OC)cc2)c(=O)n2c1oc1ccc(Cl)cc12,-1%,-15%,/,/,/,/
COc1cccc(NC(=O)c2cc(Cl)nnc2Cl)c1,0.52µM*,8.2µM*,-10%,?,12µM*,-92*
CCc1ccc(C(C)NC(=O)C2(C)CC2(Br)Br)cc1 (stereo not drawn),-9%,-26%,-13%,-14%,0%,-61*
Cc1ccc2c(c1)CO[C@]21O[C@H](CCO)C[C@H](O)[C@H]1O,-1%,2%,/,-1%,3%,21
